According to PubChem BioAssay AID2094 (Broad Institute, 2009):
In all, about 300,000 compounds went through this assay and about 1,200 (0.4%) were called active. Many of the other results were omitted from the sample, so actives are more common in it than they were. Unmarked numbers belong to inactive results. Rule as the data show it: active = activity change below about -75% (passing the limit was not always enough); inconclusive = no clear call, values can overlap the other calls.

experiment: modulation of AI-2 quorum-sensing luminescence – JMH597 strain, luminescence/OD600 ratio, primary screen (AID 2094); settings: Vibrio harveyi JMH597 AI-2 luminescence/OD600 ratio, 9 h; at 7.5 µM; stronger effect = lower value; 0 = neutral-control median; strain lacks LuxN and CqsS sensors;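 also: luminescence divided by OD600 gain over 9 h not by final OD600 alone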

Structure (SMILES)	activity change
O=C(O)c1ccc(N/N=C/c2cn(-c3ccccc3)nc2-c2cccs2)cc1	-83.5% (active)
Cc1cccc(C(=O)OCC(=O)Nc2ccc(F)cc2)c1	-25.5%
CCN(CC)C(=O)CN(c1cccc(OC)c1)S(=O)(=O)c1ccc(C)cc1	9.13%
O=C(NC(=O)N1CCSCC1)c1c(Cl)cccc1Cl	19.3%
CC(=O)Oc1ccc2c(=O)oc(-c3ccc([N+](=O)[O-])cc3)nc2c1	9.78%
Cc1ccccc1OCC(=O)Nc1ccc2c(c1)ncn2C	27.2%
CCC(NC(=O)c1cc(COc2ccc(F)c(F)c2)on1)c1ccncc1 (stereo not given)	14%
CC1=CC=CC2=N/C(=N\S(=O)(=O)c3ccc(F)cc3F)c3ccccc3CN12	21.6%
CCOc1ccc(NC(=O)CC(Cc2ccc(Cl)cc2)C(=O)O)cc1 (stereo not given)	-20.6%
O=C(NNC(=S)Nc1ccc(F)cc1)[C@H]1C[C@@H]1c1ccccc1	-11.8%
O=C(NC(=S)Nc1ccccc1C(=O)O)c1ccc(-c2ccc(Br)cc2)o1	9.83%
COc1ccc(Oc2c(Cl)cnn(-c3ccccc3)c2=O)cc1	8.72%
O=C(/C=C\c1cn(-c2ccccc2)nc1-c1cccs1)N1CCOCC1	28.5%
Cc1cccc(N2CCN(S(=O)(=O)c3ccc(-c4cc(C)no4)s3)CC2C)c1 (stereo not given)	7.14%
Cc1ccc(Cc2nc(-c3cccc(C)c3)no2)cc1	-81.8% (active)
O=C1COc2ccc(S(=O)(=O)Nc3ccc(OC(F)(F)F)cc3)cc2N1	-94.2% (active)
Oc1ccc(-c2cccc(-c3ccc(O)cc3)c2)cc1	-10.9%
O=c1c2ccccc2c(-c2ccc(Br)cc2)nn1Cc1ccccc1	41.9%
O=C(CC1SC(=Nc2ccccc2)N(Cc2ccccn2)C1=O)Nc1cccc(Cl)c1 (stereo not given)	3.68%
N/C(=N\OC(=O)Cc1ccccc1[N+](=O)[O-])c1ccc(Br)cc1	-5%
CC(C)(C)c1ccc(Oc2ccc(N)cc2)cc1	-23.7%
COc1ccc(Cc2nnc(N/N=C/c3ccccc3O)[nH]c2=O)cc1OC	-86.4% (active)

Structure (SMILES)	activity change
CSc1nsc(NC(=O)Nc2ccccc2)n1	37.1%
COc1ccc(/C=C(\C#N)C(=O)OCC(=O)N(C)C2CCS(=O)(=O)C2)cc1 (stereo not given)	22.6%
O=C(COc1ccc([N+](=O)[O-])cc1)Nc1ccc(N2CCCC2)cc1	44.5%
Cc1ccccc1NC(=O)CCOc1ccccc1	-83.3% (active)
Cc1ccc(CCCOC(=O)C[N+]2(C)CCCCC2)cc1	20.1%
CCCNC(=O)c1ccc(N2CCC3(CC2)CC(c2cccc(Br)c2)=NO3)c(NC(=O)c2ccco2)c1	20.3%
O=c1c2sccc2nc(SCc2cc(=O)n3ccccc3n2)n1-c1ccc(Br)cc1	19.6%
COc1ccc(C2N=C(N)N=C(N)N2c2ccccc2)cc1OC (stereo not given)	19.2%
O=C(O)c1c(NC(=O)N2CCCC2)sc2c1CCCC2	6.56%
CC(Oc1ccc(-c2ccccc2)c(F)c1)c1ccn(S(=O)(=O)c2cccc3ccccc23)n1 (stereo not given)	27.1%
N/C(=N\OC(=O)CCc1ccccc1)c1ccc(Cl)cc1	7.92%
CCNC(=O)N1CCCC(C(=O)c2ccc(-c3ccccc3)cc2)C1 (stereo not given)	-9.07%
COc1ccc(-c2cc(C(=O)N(C)CC(=O)Nc3ccccc3Cl)c3ccccc3n2)cc1OC	20%
CN(C)S(=O)(=O)c1ccc(NC(=O)N2CCOCC2)cc1	11.7%
CN(C)S(=O)(=O)c1ccc(N/C=C(\[N+](=O)[O-])S(=O)(=O)c2ccccc2)cc1	28.7%
Cc1ccc(-c2noc(CN3CCN(Cc4ccccc4)CC3)n2)cc1	-10.7%
O=S1(=O)N=C(N(CCO)/N=C/c2ccccc2F)c2ccccc21	15.9%
C=CCNC(=S)N/N=C/c1ccc(OCc2ccccc2)cc1	16.4%
CC(C)(C)c1ccc(OC2=CS(=O)(=O)c3ccccc32)cc1	-84.2% (active)
COc1ccc(NC(=O)CSCc2ccc([N+](=O)[O-])cc2)cc1OC	3.16%
Cc1cc(C)cc(NC(=O)COC(=O)c2cc(C)oc2C)c1	-17%
O=C(Nc1nnc(C2COc3ccccc3O2)o1)c1ccc(F)cc1 (stereo not given)	-225% (active)

Structure (SMILES)	activity change
Cn1ccc(=NC=C(C#N)C#N)c2ccccc21	22.8%
COc1ccc(C(=O)NNC(=S)NC(=O)c2ccccc2[N+](=O)[O-])cc1	34.4%
Cc1cccc(-c2noc(-c3ccc(F)cc3)n2)c1	2.4%
COc1ccc(C(=O)NNC(=S)NC(=O)c2ccccc2)cc1	-106% (active)
O=C(N/N=C/c1ccc([N+](=O)[O-])o1)c1cn(-c2ccccc2)nc1-c1ccc(F)cc1	7.69%
Cc1cc(C)nc(N/N=C/c2ccc([N+](=O)[O-])o2)n1	-83.7% (active)
O=C(COc1ncnc2c(Cl)cc(Cl)cc12)N1CCN(S(=O)(=O)c2ccccc2)CC1	8.92%
COC(=O)c1ccc(SCc2ccccc2)nc1	-80.3% (active)
Cc1csc(=O)n1CC(=O)OCC(=O)N(CC(C)C)c1c(N)n(Cc2ccccc2)c(=O)[nH]c1=O	6.79%
CCc1ccc(C(=O)CSc2nnc(C)c(=O)[nH]2)cc1	17.8%
Cc1nn(CC(=O)Nc2ccc3c(c2)nc(CN2CCCCC2)n3C)c(=O)c2ccccc12	18.4%
CCN(CC)c1ccc(S(=O)(=O)N2CCCCC2)cc1NC(=O)C1=COCCO1	0.314%
CCCCCc1ccc(-c2ccc(OCC)cc2)nc1	-0.256%
Cc1ccccc1C(=O)N1CCN(c2ccc(NC(=O)c3cccs3)cc2)CC1	11.9%
COc1ccc(OCCC(=O)c2ccc(OC)cc2)cc1	30.2%
Cc1ccc(C(=O)N2CCN(S(=O)(=O)N3CCOCC3)CC2)cc1	14.3%
COC(=O)CSc1snnc1-c1ccc(Cl)c(Cl)c1	9.65%
Cc1cc(C(=O)OCC(=O)Nc2ccc(F)c(F)c2)c(C)o1	-93.5% (active)
CCCc1ccc(OCCNC(=O)c2ccccc2Br)cc1	28.5%
CCOC(=O)c1nn(-c2cccc(C)c2)cc1C(=O)c1ccccc1	-88.4% (active)
CCN(C(=O)COc1cccnc1[N+](=O)[O-])C1CCS(=O)(=O)C1 (stereo not given)	32.7%
